Holding throughout (assay): universal protein binding microarray (PBM); transcription factors of Arabidopsis thaliana; high values mean tight binding
One assay concerns the target T1, GST-ANAC092(1-176) (Arabidopsis thaliana, UniProt Q9FKA0 1-176).
T1 sequence: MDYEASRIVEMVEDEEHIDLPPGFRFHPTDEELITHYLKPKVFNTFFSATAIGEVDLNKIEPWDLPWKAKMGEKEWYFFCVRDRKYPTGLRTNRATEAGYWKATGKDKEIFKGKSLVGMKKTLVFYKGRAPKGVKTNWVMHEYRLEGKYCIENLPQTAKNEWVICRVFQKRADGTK
The following applies: protein: recombinant; tags: GST; chain copies: 2; dsDNA, one strand shown. The essentials: (§1)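 Binding is expressed as the normalised enrichment score (E-score). Proteins carrying a GST tag, whether NAC-domain, full-length or DNA-binding-domain forms, were induced in cells, and zinc acetate was added for zinc-finger proteins. After purification on glutathione–Sepharose 4B and quantification by A280 or anti-GST western blot, each was applied in duplicate at 200 to 500 nM final to custom all-10-mer Agilent 4 × 180K arrays made double-stranded by primer extension. Gapped and ungapped 8-mers were scored.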

The target in another assay is T2, GST-ANAC019 NAC domain (Arabidopsis thaliana, UniProt Q9C932 14-162).
T2 sequence: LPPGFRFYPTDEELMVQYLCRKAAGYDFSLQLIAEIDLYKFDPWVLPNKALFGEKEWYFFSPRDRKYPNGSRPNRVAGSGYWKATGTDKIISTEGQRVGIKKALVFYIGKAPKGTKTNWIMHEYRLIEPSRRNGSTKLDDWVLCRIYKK
The note with it: protein: recombinant; tags: GST; chain copies: 2; dsDNA, one strand shown. The method, boiled down:
as §1

A further assay concerns the target T3, GST-ANAC055(1-171) (Arabidopsis thaliana, UniProt Q9LDY8 1-171).
T3 sequence: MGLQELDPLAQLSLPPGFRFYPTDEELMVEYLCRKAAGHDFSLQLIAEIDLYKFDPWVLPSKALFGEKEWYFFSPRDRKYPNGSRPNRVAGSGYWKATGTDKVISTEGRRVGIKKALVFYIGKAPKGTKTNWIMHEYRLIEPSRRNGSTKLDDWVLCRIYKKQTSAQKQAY
The note with it: protein: recombinant; tags: GST; chain copies: 2; dsDNA, one strand shown. The method, boiled down:
as §1

A further assay has as its target T4, GST-ATAF1 NAC domain (Arabidopsis thaliana, UniProt Q39013 7-158).
T4 sequence: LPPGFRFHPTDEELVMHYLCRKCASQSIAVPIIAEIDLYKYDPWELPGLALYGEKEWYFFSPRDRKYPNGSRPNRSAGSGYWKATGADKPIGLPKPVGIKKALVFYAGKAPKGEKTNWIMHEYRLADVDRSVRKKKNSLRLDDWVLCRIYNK
The note with it: protein: recombinant; tags: GST; chain copies: 2; dsDNA, one strand shown. The essentials:
as §1

Assay [1] deals with T5, GST-ANAC092(1-285) full length (Arabidopsis thaliana, UniProt Q9FKA0 1-285).
T5 sequence: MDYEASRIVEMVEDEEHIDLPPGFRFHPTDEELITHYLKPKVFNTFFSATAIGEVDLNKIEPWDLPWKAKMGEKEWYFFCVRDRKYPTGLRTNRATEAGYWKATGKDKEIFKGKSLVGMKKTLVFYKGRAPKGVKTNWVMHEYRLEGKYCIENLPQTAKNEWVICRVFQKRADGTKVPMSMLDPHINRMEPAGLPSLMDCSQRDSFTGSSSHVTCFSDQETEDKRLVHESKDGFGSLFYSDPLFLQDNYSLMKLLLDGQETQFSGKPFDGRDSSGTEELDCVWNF
The note with it: protein: recombinant; tags: GST; chain copies: 2; dsDNA, one strand shown. The essentials: as §1

Another assay has as its target T6, GST-NAP(1-166) (Arabidopsis thaliana, UniProt O49255 1-166).
T6 sequence: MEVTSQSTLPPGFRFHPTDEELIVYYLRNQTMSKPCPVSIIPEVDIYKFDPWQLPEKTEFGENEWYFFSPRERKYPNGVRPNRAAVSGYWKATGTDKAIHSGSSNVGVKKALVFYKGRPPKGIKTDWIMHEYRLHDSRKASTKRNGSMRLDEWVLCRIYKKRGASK
The following applies: protein: recombinant; tags: GST; chain copies: 2; dsDNA, one strand shown. The method, boiled down:
as §1

The target in another assay is T7, GST-NST2(1-184) (Arabidopsis thaliana, UniProt Q9M274 1-184).
T7 sequence: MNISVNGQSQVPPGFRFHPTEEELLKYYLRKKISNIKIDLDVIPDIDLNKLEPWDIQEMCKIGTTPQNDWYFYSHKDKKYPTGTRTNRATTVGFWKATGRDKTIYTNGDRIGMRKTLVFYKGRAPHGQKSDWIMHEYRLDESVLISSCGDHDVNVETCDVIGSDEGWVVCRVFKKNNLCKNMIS
The following applies: protein: recombinant; tags: GST; chain copies: 2; dsDNA, one strand shown. The essentials: as §1

A further assay addresses T8, GST-SND1(1-203) (Arabidopsis thaliana, UniProt Q9LPI7 1-203).
T8 sequence: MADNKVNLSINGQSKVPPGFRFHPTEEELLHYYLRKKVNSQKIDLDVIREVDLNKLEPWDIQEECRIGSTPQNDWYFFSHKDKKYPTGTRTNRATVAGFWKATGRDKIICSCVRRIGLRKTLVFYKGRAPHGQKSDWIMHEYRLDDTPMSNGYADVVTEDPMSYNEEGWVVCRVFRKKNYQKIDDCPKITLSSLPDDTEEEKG
The following applies: protein: recombinant; tags: GST; chain copies: 2; dsDNA, one strand shown. The essentials:
as §1

The next assay addresses T9, GST-VND3 NAC domain (Arabidopsis thaliana, UniProt Q9FH59 12-162).
T9 sequence: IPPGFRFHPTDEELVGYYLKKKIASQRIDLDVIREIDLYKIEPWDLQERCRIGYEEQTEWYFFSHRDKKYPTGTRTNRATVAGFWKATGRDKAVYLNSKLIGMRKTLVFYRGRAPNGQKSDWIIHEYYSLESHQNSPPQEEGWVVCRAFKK
The following applies: protein: recombinant; tags: GST; chain copies: 2; dsDNA, one strand shown. The method, boiled down: as §1

The target of another assay is T10, GST-VND7 NAC domain (Arabidopsis thaliana, UniProt Q9C8W9 9-158).
T10 sequence: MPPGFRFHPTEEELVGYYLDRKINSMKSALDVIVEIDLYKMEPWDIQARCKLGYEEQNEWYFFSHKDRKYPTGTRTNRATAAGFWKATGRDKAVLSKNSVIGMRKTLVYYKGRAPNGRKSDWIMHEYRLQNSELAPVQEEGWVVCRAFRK
The note with it: protein: recombinant; tags: GST; chain copies: 2; dsDNA, one strand shown. The essentials:
as §1

A further assay deals with GST-WRKY1(266-371) (Arabidopsis thaliana, UniProt Q9SI37 266-371). The following applies: protein: recombinant; tags: GST; dsDNA, one strand shown. The method, boiled down:
as §1

For a further assay, the target named is GST-NTL6(1-168) (Arabidopsis thaliana, UniProt Q9SCK6 1-168). The note with it: protein: recombinant; tags: GST; chain copies: 2; dsDNA, one strand shown. The method, boiled down:
as §1

Sequence of GST-WRKY1(266-371) (Q9SI37 266-371): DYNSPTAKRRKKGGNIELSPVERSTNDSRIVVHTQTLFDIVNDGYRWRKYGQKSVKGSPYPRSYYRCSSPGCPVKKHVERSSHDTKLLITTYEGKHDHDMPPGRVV
Sequence of GST-NTL6(1-168) (Q9SCK6 1-168): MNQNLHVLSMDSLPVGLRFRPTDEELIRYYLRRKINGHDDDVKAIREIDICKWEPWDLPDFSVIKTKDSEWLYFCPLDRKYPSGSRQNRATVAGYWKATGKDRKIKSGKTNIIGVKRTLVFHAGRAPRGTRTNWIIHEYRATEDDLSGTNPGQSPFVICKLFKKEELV

For ACACGTCA, the binding signal in the assay with GST-ANAC092(1-176) was 0.484 E-score; with GST-ANAC019 NAC domain, 0.436 E-score; in the assay with GST-ANAC055(1-171), 0.402 E-score; with GST-ATAF1 NAC domain, 0.382 E-score; in assay [1], 0.487 E-score; with GST-NAP(1-166), 0.431 E-score. For the same sequence, the binding signal in the assay with GST-NST2(1-184) worked out at 0.316 E-score; with GST-SND1(1-203), 0.352 E-score; in the assay with GST-VND3 NAC domain, 0.395 E-score; with GST-VND7 NAC domain it was 0.447 E-score; with GST-WRKY1(266-371), 0.251 E-score.

With CTACGTCA, the binding signal with GST-ANAC092(1-176) was 0.0986 E-score; in the assay with GST-ANAC019 NAC domain, 0.133 E-score; in the assay with GST-ANAC055(1-171), 0.129 E-score; with GST-ATAF1 NAC domain, 0.166 E-score; in assay [1], 0.318 E-score; with GST-NAP(1-166), 0.148 E-score. The binding signal in the assay with GST-NST2(1-184) was 0.31 E-score; with GST-SND1(1-203) it was 0.452 E-score; with GST-VND3 NAC domain, 0.144 E-score; in the assay with GST-VND7 NAC domain it was 0.176 E-score; with GST-WRKY1(266-371), 0.137 E-score.

Regarding AGATTGAC, the binding signal in the assay with GST-ANAC092(1-176) was determined as 0.135 E-score; with GST-NTL6(1-168) it was 0.0646 E-score; in the assay with GST-ANAC055(1-171) it was 0.0571 E-score; with GST-ATAF1 NAC domain it was 0.0846 E-score; in assay [1] it was 0.15 E-score; with GST-NST2(1-184), 0.0869 E-score. Further, the binding signal stood at 0.179 E-score in the assay with GST-SND1(1-203), 0.0944 E-score in the assay with GST-VND3 NAC domain, 0.0768 E-score in the assay with GST-VND7 NAC domain and 0.457 E-score with GST-WRKY1(266-371).

For the sequence AACACGTC, the binding signal amounted to 0.397 E-score with GST-ANAC092(1-176); 0.33 E-score with GST-ANAC019 NAC domain; 0.325 E-score in the assay with GST-ANAC055(1-171); 0.316 E-score in the assay with GST-ATAF1 NAC domain; 0.428 E-score in assay [1]; 0.262 E-score with GST-NAP(1-166). Further, the binding signal with GST-NST2(1-184) was determined as 0.0538 E-score; with GST-SND1(1-203), 0.12 E-score; with GST-VND3 NAC domain, 0.343 E-score; with GST-VND7 NAC domain, 0.312 E-score; in the assay with GST-WRKY1(266-371) it was 0.131 E-score.

For the sequence ATTACGTC, the binding signal with GST-ANAC092(1-176) was determined as 0.366 E-score; in the assay with GST-ANAC019 NAC domain, 0.329 E-score; in the assay with GST-ANAC055(1-171), 0.353 E-score; in the assay with GST-ATAF1 NAC domain it was 0.356 E-score; in [1] it was 0.405 E-score; with GST-NAP(1-166), 0.376 E-score. Also, the binding signal turned out to be 0.333 E-score with GST-NST2(1-184); 0.432 E-score in the assay with GST-SND1(1-203); 0.37 E-score with GST-VND3 NAC domain; 0.357 E-score with GST-VND7 NAC domain; 0.0595 E-score with GST-WRKY1(266-371).

Turning to ATGACGTG, the binding signal in the assay with GST-ANAC092(1-176) came out at 0.458 E-score; with GST-ANAC019 NAC domain, 0.311 E-score; in the assay with GST-ANAC055(1-171), 0.366 E-score; in the assay with GST-ATAF1 NAC domain it was 0.317 E-score; in assay [1], 0.463 E-score; with GST-NAP(1-166), 0.36 E-score. The binding signal in the assay with GST-NST2(1-184) amounted to 0.258 E-score; with GST-SND1(1-203) it was 0.326 E-score; with GST-VND3 NAC domain, 0.366 E-score; with GST-VND7 NAC domain it was 0.322 E-score; in the assay with GST-WRKY1(266-371), 0.0849 E-score.

Regarding TCACGTCA, the binding signal in the assay with GST-ANAC092(1-176) came out at 0.429 E-score; in the assay with GST-ANAC019 NAC domain, 0.38 E-score; with GST-ANAC055(1-171), 0.354 E-score; with GST-ATAF1 NAC domain it was 0.321 E-score; in assay [1] it was 0.429 E-score; with GST-NAP(1-166) it was 0.329 E-score. The binding signal in the assay with GST-NST2(1-184) turned out to be 0.188 E-score; with GST-SND1(1-203), 0.343 E-score; in the assay with GST-VND3 NAC domain, 0.322 E-score; with GST-VND7 NAC domain, 0.367 E-score; in the assay with GST-WRKY1(266-371), 0.292 E-score.

The record behind these values is article PMC4081100, “A DNA-binding-site landscape and regulatory network analysis for NAC transcription factors in Arabidopsis thaliana”.
